Marburg entry: blocks Marburg virus binding or cell entry; Marburg virus pseudotype entry/binding inhibition, cell-based; 18,000 compounds, 6.5% hits; AID 720532; Potency, µM (titrated, usually from 49.2 µM), for the others: at the top dose activity change, negative = inhibition, actives largely listed as inhibitors
LASV entry inh: blocks Lassa virus binding or cell entry | Lassa virus pseudotyped entry inhibition, cell-based qHTS | Potency, µM (highest dose often 49.2 µM), inactives show at the highest dose activity change, negative = inhibition, usual class: inhibitors | 18,000 compounds, 4.1% hits
* marks the source's active call; other numbers are inactive results; ! = not confirmed by another sample; [ ] = dose if it differs, or a comment. A selection: hits, their analogues and other compounds. The true share with any hit is near 8.6%. Calls follow the shape of the full dose curve; tested in HEK293 cells. % is scaled to controls: 0 for no effect and ±100 for the full control effect; potency is read from the fitted curve at half-maximal effect.

Screening CC(C)(C)c1cc(C=C(C#N)C#N)cc(C(C)(C)C)c1O returned Marburg entry 2.8µM* and LASV entry inh 25µM*.
For CN(Cc1cc(Br)cc(Br)c1N)C1CCCCC1 the results were Marburg entry inconclusive and LASV entry inh 28µM*.
For CC(=O)Oc1cc(-c2coc3cc(OC(C)=O)c(OC(C)=O)c(OC(C)=O)c3c2=O)cc(OC(C)=O)c1OC(C)=O the results were Marburg entry 14µM* and LASV entry inh -5%.
`CNc1ncnc2c1ncn2[C@@H]1O[C@H](CO)[C@@H](O)[C@@H]1O` gave Marburg entry 7%[17.8 µM] and LASV entry inh -13%[17.8 µM].
Screening CCN(CC)CCOc1ccc(/C(=C(\Cl)c2ccccc2)c2ccccc2)cc1 returned LASV entry inh 14µM*!.
For COc1cc2nc(N3CCN(C(=O)C4CCCO4)CC3)nc(N)c2cc1OC (centres undefined) the results were Marburg entry -14% and LASV entry inh 0%[17.8 µM].
Nc1[nH]nc2nc3ccccc3nc12 was read as Marburg entry 73% and LASV entry inh 50%.
For CN1CCC2=C[C@@H](O)[C@@H]3OC(=O)c4cc5c(cc4C3C21)OCO5 (some centres undefined) the results were Marburg entry -19% and LASV entry inh -3%.
CCCCOc1cc(C[C@@H]2CNC(=O)N2)ccc1OC was read as Marburg entry 7% and LASV entry inh 10%.
Screening CC(=O)[C@H](CC(C)C)NC(=O)[C@@H](CC(C)C)NC(=O)[C@H](CC(C)C)NC(=O)OCc1ccccc1 returned Marburg entry -87% and LASV entry inh 0.32µM*.
For O=C(O)[C@@]1(CCCCCCOc2ccc(Cl)cc2)CO1 the results were Marburg entry -7% and LASV entry inh -3%.
For CCCOC(C(=O)OC1CCN(C)CC1)(c1ccccc1)c1ccccc1 the results were Marburg entry 6.3µM* and LASV entry inh 16µM*.
COc1cc(C(=O)OC2C[C@H]3CC[C@@H](C2)N3C)ccc1O (some centres undefined) was read as Marburg entry 5%[17.8 µM] and LASV entry inh 2%[17.8 µM].
For CC(C)(O)C(Cl)(Cl)Cl the results were Marburg entry 10% and LASV entry inh -6%.
Screening C[C@H]1CN(C2CCCCC2)C(=O)[C@H]1CC(=O)Nc1ccc(Br)cc1 returned Marburg entry 9%.
`O=C(CCN1CCC(c2ccccc2)C1)c1ccc2c(c1)OCCO2` (centres undefined) gave Marburg entry -26% and LASV entry inh inconclusive.
For Oc1ccc(C(O)CNCCCCCCNCC(O)c2ccc(O)c(O)c2)cc1O (centres undefined) the results were Marburg entry -5% and LASV entry inh -19%.
c1ccc2nc(N3CCNCC3)ccc2c1 was read as Marburg entry 32µM*! and LASV entry inh -10%.
`Cc1[nH]c(/C=C2/C(=O)Nc3ccc(S(=O)(=O)Cc4c(Cl)cccc4Cl)cc32)c(C)c1C(=O)N1CCCC1CN1CCCC1` (centres undefined) gave Marburg entry 14µM* and LASV entry inh -4%.
CN(C)Cc1ccccc1-c1nc(NCc2ccccc2)c2ccccc2n1 was read as Marburg entry 10µM* and LASV entry inh inconclusive.
`CCOC(=O)CNC(=O)O[C@@H]1C(=O)c2cc(OC)ccc2O[C@H]1c1ccc(OC)c(Br)c1` gave Marburg entry inconclusive and LASV entry inh 0%.
For COc1ccccc1C1=C(Nc2ccccc2)C(=O)NC1=O the results were Marburg entry 19% and LASV entry inh 26%.
`COc1cc(C[C@H](C)N)c(OC)cc1C` gave Marburg entry -18%[107 µM] and LASV entry inh 14%[107 µM].
For CC(C)CON=C1C[C@@H](O)[C@@H](O)[C@@H]2[C@H]3C(=O)N(c4cccc(Oc5ccccc5)c4)C(=O)[C@@H]3CC[C@H]12 the results were Marburg entry -1%[8.59 µM] and LASV entry inh -7%[8.59 µM].
CCCCC[C@H](O)/C=C/[C@@H]1[C@@H](C/C=C\CCCC(=O)O)[C@H]2CO[C@@H]1C2 was read as Marburg entry 11% and LASV entry inh 3%.
O=C(O)CCc1nc2ccccc2[nH]1 was read as Marburg entry -4% and LASV entry inh -11%.
`NC(=O)[C@@H]1CCCN1C(=O)[C@H](Cc1cnc[nH]1)NC(=O)[C@@H]1CCC(=O)N1` gave Marburg entry -10% and LASV entry inh 1%.
Screening COc1c(C=O)c(O)cc2c1C(=O)c1ccccc1C2=O returned Marburg entry 8% and LASV entry inh -5%.
For CC[C@H]1C[C@@H]2C[C@H]3c4[nH]c5ccc(OC)cc5c4CCN(C2)[C@@H]13 the results were Marburg entry 28µM* and LASV entry inh -11%.
Screening O=C(O)CCCOc1ccc(Cl)cc1Cl returned Marburg entry -11% and LASV entry inh -1%.
`NCc1ccc(-c2nc(-c3ccc(Cl)c(O)c3)c(-c3ccncc3)[nH]2)cc1` gave Marburg entry inconclusive and LASV entry inh 20%.
Screening CCN1C(=O)NC(c2cccs2)C(C(C)=O)=C1C (centres undefined) returned Marburg entry inconclusive and LASV entry inh -8%[8.59 µM].
COc1cc(C=O)ccc1O was read as Marburg entry 0% and LASV entry inh -4%.
Screening N[C@@H](Cn1c2c(c(=O)[nH]c1=O)CCC2)C(=O)O returned Marburg entry -15% and LASV entry inh -1%.
For COc1ccc(/C=C/C(=O)c2ccc(O)cc2O)cc1 the results were Marburg entry 4% and LASV entry inh 11%.
For COc1ccc(C(C)N(C)Cc2nc(N3CCN(C(=O)c4ccco4)CC3)c3ccccc3n2)cc1 (centres undefined) the results were Marburg entry inconclusive and LASV entry inh -28%.
`C[C@]12O[C@H](C[C@]1(O)CO)n1c3ccccc3c3c4c(c5c6ccccc6n2c5c31)CNC4=O` gave Marburg entry 1µM* and LASV entry inh 11µM*.
`OCCOCCN1CCN(C(c2ccccc2)c2ccc(Cl)cc2)CC1` (centres undefined) gave Marburg entry inconclusive and LASV entry inh -17%.
For COC(=O)c1ccc(O)cc1 the results were Marburg entry 3% and LASV entry inh -7%.
Screening COC[C@H]1O[C@H](c2ccccc2)C=C[C@H]1OCc1cccc(Br)c1 returned Marburg entry -15%[8.59 µM] and LASV entry inh 22%[8.59 µM].
`CC(CC(c1ccccc1)c1ccccc1)NC(C)(C)C` (centres undefined) gave Marburg entry 13µM* and LASV entry inh inconclusive.
`Cc1ccc(CN2CC(N3CCN(Cc4cccc(C)c4)CC3)CS2(=O)=O)cc1` (centres undefined) gave Marburg entry 20% and LASV entry inh 10%.
`O=C(Cc1ccc(Cl)cc1)c1c(O)cc(O)cc1O` gave Marburg entry 9% and LASV entry inh 14%.
For COc1ccc(-c2cc3ccccc3c(=O)o2)cc1 the results were Marburg entry 44% and LASV entry inh 38%.
`COc1c(C2=CC(=O)N(C)C2=O)c2c(n1C)C(=O)c1ccccc1C2=O` gave Marburg entry 20µM* and LASV entry inh -24%.
Screening CC1(C)OC2C(CO)OC(n3cnc4c(=O)[nH]cnc43)C2O1 (centres undefined) returned Marburg entry inconclusive and LASV entry inh -12%.
